Results from PubChem BioAssay (NCATS).
Records with an inconclusive call do not appear. Active and inactive are the calls of the source. The call rests on the fitted dose curve; in most records, active means well fitted curve in the direction sought with a large enough effect; inconclusive means small, poorly fitted or top-dose-only effect, or another doubt; inactive means no such curve, though single readings can be large; an effect the other way counts as inactive or inconclusive.

Target: Lysine-specific demethylase 5B (Homo sapiens) (UniProt Q9UGL1)
Sequence (Q9UGL1 whole entry, looked up): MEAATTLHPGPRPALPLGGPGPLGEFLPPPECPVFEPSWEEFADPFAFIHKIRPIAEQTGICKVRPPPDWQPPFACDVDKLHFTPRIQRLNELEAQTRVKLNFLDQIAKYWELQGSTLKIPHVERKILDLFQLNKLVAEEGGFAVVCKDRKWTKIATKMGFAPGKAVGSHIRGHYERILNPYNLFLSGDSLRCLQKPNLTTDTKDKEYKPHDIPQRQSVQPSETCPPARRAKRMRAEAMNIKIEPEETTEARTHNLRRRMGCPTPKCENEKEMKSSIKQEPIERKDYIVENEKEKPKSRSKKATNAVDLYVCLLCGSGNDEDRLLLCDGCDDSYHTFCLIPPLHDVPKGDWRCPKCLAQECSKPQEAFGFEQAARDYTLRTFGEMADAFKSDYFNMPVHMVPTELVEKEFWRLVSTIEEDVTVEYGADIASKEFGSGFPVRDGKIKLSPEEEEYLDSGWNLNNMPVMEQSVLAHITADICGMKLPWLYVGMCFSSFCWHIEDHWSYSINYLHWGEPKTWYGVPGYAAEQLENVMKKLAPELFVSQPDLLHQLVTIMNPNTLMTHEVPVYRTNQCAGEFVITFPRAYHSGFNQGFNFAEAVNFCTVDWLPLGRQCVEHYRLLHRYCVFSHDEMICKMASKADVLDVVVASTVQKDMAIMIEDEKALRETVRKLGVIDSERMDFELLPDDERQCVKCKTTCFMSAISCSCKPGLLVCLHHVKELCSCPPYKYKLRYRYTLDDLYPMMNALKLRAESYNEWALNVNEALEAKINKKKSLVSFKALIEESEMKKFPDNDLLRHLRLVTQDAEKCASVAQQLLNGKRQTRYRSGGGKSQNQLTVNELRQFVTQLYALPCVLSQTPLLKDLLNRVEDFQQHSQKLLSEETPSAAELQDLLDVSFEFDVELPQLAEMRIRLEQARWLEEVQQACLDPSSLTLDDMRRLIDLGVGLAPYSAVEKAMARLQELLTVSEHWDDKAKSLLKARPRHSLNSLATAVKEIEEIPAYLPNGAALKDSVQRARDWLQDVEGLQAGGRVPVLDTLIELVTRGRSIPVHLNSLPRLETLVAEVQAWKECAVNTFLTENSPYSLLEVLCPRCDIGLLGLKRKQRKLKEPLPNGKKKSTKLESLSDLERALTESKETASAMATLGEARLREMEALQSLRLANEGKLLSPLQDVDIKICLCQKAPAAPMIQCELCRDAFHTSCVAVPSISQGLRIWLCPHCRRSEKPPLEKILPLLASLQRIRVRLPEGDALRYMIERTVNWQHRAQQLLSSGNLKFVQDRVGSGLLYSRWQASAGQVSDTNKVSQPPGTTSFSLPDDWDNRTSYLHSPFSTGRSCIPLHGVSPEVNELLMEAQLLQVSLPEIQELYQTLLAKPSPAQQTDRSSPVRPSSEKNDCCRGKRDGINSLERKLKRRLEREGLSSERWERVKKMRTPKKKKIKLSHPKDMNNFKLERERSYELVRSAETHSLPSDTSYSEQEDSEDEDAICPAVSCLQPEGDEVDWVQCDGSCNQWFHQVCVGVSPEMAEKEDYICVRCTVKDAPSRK
Assay: Optimization screen for KDM5B Histone Demethylases FDH coupled qHTS against the LOPAC library (AID 1347166); further: 0% is about no effect
Settings: KDM5B demethylation, FDH-coupled NADH fluorescence (FDH is formaldehyde dehydrogenase); series mostly up to 57.5 µM; activity, negative = inhibition: at the top concentration
Method in brief: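 KDM5BDeltaAP (200nM final) in 50mM HEPES pH 7.5, 0.01% Tween-20 was preincubated with compound for 10 min at room temperature. A substrate mix of 12.5uM H3K4Me3, 25uM a-ketoglutarate, ascorbate, Fe2+, NAD+ and formaldehyde dehydrogenase was then added. NADH fluorescence (340/450 nm) was read initially and after 30 min.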

Compound | activity, negative = inhibition
CCCN(CC1CC1)c1nc(C)nc(Nc2c(Cl)cc(Cl)cc2Cl)c1Cl | -4.08% (inactive)
CN(C)C(N)=NCCC[C@H](N)C(=O)O | -20.4% (inactive)
CCN(CC)c1ncnc2c1ncn2[C@@H]1O[C@H](COP(=O)(O)OP(=O)(O)C(Br)(Br)P(=O)(O)O)[C@@H](O)[C@H]1O | -6.63% (inactive)
NC(=O)C(=O)O | -0.618% (inactive)
Oc1cc2c(cc1O)CN(C(=S)NCCc1ccc(Cl)cc1)CCC2 | -22.8% (inactive)
CCCCCCCCCCCCCCCCCCNC(=O)OCC(COP(=O)([O-])OCC[n+]1ccsc1)OC (centres undefined) | -6.84% (inactive)
CC(C)Cc1ccc([C@H](C)C(=O)O)cc1 | -5.14% (inactive)
c1cnc2c(c1)ccc1cccnc12 | -3.77% (inactive)
N=C(N)SCCc1ccc(CCSC(=N)N)cc1 | -2.17% (inactive)
O=C(O)CCCC[C@@H]1CCSS1 | 7.34% (inactive)
CC(=O)SCC[N+](C)(C)C | -3.44% (inactive)
N[C@@H](CC(=O)O)C(=O)O | -5.47% (inactive)
O=C(Nc1ccccc1)c1cc([N+](=O)[O-])ccc1Cl | -8.69% (inactive)
Cc1ccccc1CNc1ncnc2c1ncn2C1OC(CO)C(O)C1O (centres undefined) | -0.295% (inactive)
O=C(O)[C@@H]1C[C@@H](C(=O)O)N1 | 2.49% (inactive)
O=c1[nH]c2cc([N+](=O)[O-])c([N+](=O)[O-])cc2[nH]c1=O | -4.85% (inactive)
CC[C@@H](C)[C@H]1O[C@]2(CC[C@H]1C)C[C@@H]1C[C@@H](CC=C(C)[C@@H](O[C@H]3C[C@H](OC)[C@@H](O[C@H]4C[C@H](OC)[C@@H](O)[C@H](C)O4)[C@H](C)O3)[C@@H](C)C=CC=C3CO[C@@H]4[C@H](O)C(C)=C[C@@H](C(=O)O1)[C@]34O)O2 | -24.9% (inactive)
COc1cccc(OC)c1OCCNCC1COc2ccccc2O1 (centres undefined) | -1.6% (inactive)
CN(C)c1ccc(/C=C2\C(=O)Nc3ccccc32)cc1 | -11.8% (inactive)
C=CC(N)CCC(=O)O (centres undefined) | -3.05% (inactive)
COc1cc2c(CCNC(C)=O)c[nH]c2cc1Cl | -0.505% (inactive)
Nc1nc(Nc2ccccc2)nc2c1ncn2[C@@H]1O[C@H](CO)[C@@H](O)[C@H]1O | -8.11% (inactive)
CN1CC(=O)N/C1=N/C(=O)Nc1cccc(Cl)c1 | -8.11% (inactive)
CN1CCc2cc(NC(=O)Nc3cccnc3)ccc21 | -7.1% (inactive)
Brc1c(Br)c(Br)c2n[nH]nc2c1Br | -28.7% (inactive)
S=C(S)OC1CC2CC1C1CCCC21 (centres undefined) | -15.9% (inactive)
CC(C)CC(NP(=O)(O)O[C@@H]1O[C@@H](C)[C@H](O)[C@@H](O)[C@H]1O)C(=O)NC(Cc1c[nH]c2ccccc12)C(=O)O (some centres undefined) | -5.45% (inactive)
O=C(Nc1cccc(C(=O)Nc2ccc(S(=O)(=O)O)c3cc(S(=O)(=O)O)cc(S(=O)(=O)O)c23)c1)Nc1cccc(C(=O)Nc2ccc(S(=O)(=O)O)c3cc(S(=O)(=O)O)cc(S(=O)(=O)O)c23)c1 | -15.4% (inactive)

Tested on: not listed separately
Assay: Vero cells viability qHTS for Zika virus inhibitors (AID 1347167); further: on the % scale 0 is the no-effect control and ±100 the full control effect
Settings: cytotoxicity counter-screen (Zika); series mostly up to 45.9 µM; activity change, negative = cytotoxicity: at the top concentration
Method in brief: (§1)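 Luminescent ATP readout (CellTiter Glo) after 30 min at 37 degrees C gives viability; cells in DMEM + 4% FBS were treated 24 to 48 hours with compound, following overnight attachment.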

Compound | activity change, negative = cytotoxicity
COc1ccc(/C=C/c2nc(NCCCN(C)C)c3ccccc3n2)cc1 | -7.52% (inactive)
Cn1c(=O)c2[nH]c(-c3ccccc3)nc2n(C)c1=O | -7.19% (inactive)
NC(=O)C(=O)O | -1.68% (inactive)
Oc1cc2c(cc1O)CN(C(=S)NCCc1ccc(Cl)cc1)CCC2 | -8.11% (inactive)
C=C[C@@H]1CN2CC[C@@H]1C[C@H]2[C@H](O)c1ccnc2ccc(OC)cc12 | -5.67% (inactive)
CN1CCN(c2cc3c(nn2)Oc2ccccc2N3C)CC1 | -1.58% [at 26.9 µM] (inactive)
COC(=O)C1=C(C)NC(C)=C(C(=O)OC)C1c1cccc(NC(=O)NCCCN2CCC(c3cccc(OC)c3)CC2)c1 | -3.34% (inactive)
Cc1ccccc1CNc1ncnc2c1ncn2C1OC(CO)C(O)C1O (centres undefined) | -5.25% (inactive)
CCCCN(CC)c1nc(C)nc2c1c(C)cn2-c1c(C)cc(C)cc1C | -6.86% (inactive)
S=c1[nH]c(-c2ccccc2)cn1-c1ccccc1 | -1.85% (inactive)

Tested on: not listed separately
Assay: HepG2 cells viability qHTS for Zika virus inhibitors (AID 1347168); further: on the % scale 0 is the no-effect control and ±100 the full control effect
Settings: Zika counter-screen; series mostly up to 45.9 µM; activity change, negative = cytotoxicity: at the top concentration
Method in brief: as §1

Compound | activity change, negative = cytotoxicity
COc1ccc(/C=C/c2nc(NCCCN(C)C)c3ccccc3n2)cc1 | -0.189% (inactive)
Cn1c(=O)c2[nH]c(-c3ccccc3)nc2n(C)c1=O | 8.22% (inactive)
NC(=O)C(=O)O | 0.12% (inactive)
Oc1cc2c(cc1O)CN(C(=S)NCCc1ccc(Cl)cc1)CCC2 | 3.57% (inactive)
CN1CCN(c2cc3c(nn2)Oc2ccccc2N3C)CC1 | -0.549% [at 26.9 µM] (inactive)
Cc1ccccc1CNc1ncnc2c1ncn2C1OC(CO)C(O)C1O (centres undefined) | 4.35% (inactive)
CCCCN(CC)c1nc(C)nc2c1c(C)cn2-c1c(C)cc(C)cc1C | -2.88% (inactive)
S=c1[nH]c(-c2ccccc2)cn1-c1ccccc1 | 1.06% (inactive)

Tested on: not listed separately
Assay: Tertiary RLuc qRT-PCR qHTS assay for Zika virus inhibitors (AID 1347169); further: nearly all actives have a fitted effect of over 55% in size; further: potency means the concentration at half of the fitted maximal effect; on activity change, negative = inhibition: top concentration of the series differs between compounds; on the % scale 0 is the no-effect control and ±100 the full control effect
Settings: infected Vero cells, reporter luminescence, 48-72 h; series mostly up to 45.9 µM; activity change, negative = inhibition: at the top concentration
Method in brief: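 Vero cells (1,000 per well) plated overnight at 37 degrees C, treated with compound in DMSO, then infected with recombinant ZIKV-RLuc (Cambodian) at MOI 1-2 for 48-72 hrs. Live-cell Renilla luciferase substrate added; luminescence read after 1-1.5 hrs.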

Compound | activity change, negative = inhibition | Potency
Cn1c(=O)c2[nH]c(-c3ccccc3)nc2n(C)c1=O | 2.51% (inactive) | –
NC(=O)C(=O)O | 13.2% (inactive) | –
Oc1cc2c(cc1O)CN(C(=S)NCCc1ccc(Cl)cc1)CCC2 | – | 13.1 µM (active)
CN1CCN(c2cc3c(nn2)Oc2ccccc2N3C)CC1 | -9.04% [at 26.6 µM] (inactive) | –
Cc1ccccc1CNc1ncnc2c1ncn2C1OC(CO)C(O)C1O (centres undefined) | -24.2% (inactive) | –
CC[C@@H](C)[C@H]1O[C@]2(CC[C@H]1C)C[C@@H]1C[C@@H](CC=C(C)[C@@H](O[C@H]3C[C@H](OC)[C@@H](O[C@H]4C[C@H](OC)[C@@H](O)[C@H](C)O4)[C@H](C)O3)[C@@H](C)C=CC=C3CO[C@@H]4[C@H](O)C(C)=C[C@@H](C(=O)O1)[C@]34O)O2 | – | 3.7 µM (active)
S=c1[nH]c(-c2ccccc2)cn1-c1ccccc1 | -7.22% (inactive) | –
O=C(Nc1cccc(C(=O)Nc2ccc(S(=O)(=O)O)c3cc(S(=O)(=O)O)cc(S(=O)(=O)O)c23)c1)Nc1cccc(C(=O)Nc2ccc(S(=O)(=O)O)c3cc(S(=O)(=O)O)cc(S(=O)(=O)O)c23)c1 | – | inactive
